In PubChem BioAssay AID1851 (National Center for Advancing Translational Sciences (NCATS), 2009):
The campaign covered roughly 16,000 compounds. About 2,600 (16%) were called active. About 20% were inconclusive and are not listed. Only a sample is shown. Values without a mark were called inactive. Calls follow the shape of the dose curve; as a rule, active = well fitted curve in the direction sought with a large enough effect; inconclusive = small, poorly fitted or top-dose-only effect, or effect the other way; inactive = no such curve, though single readings can be large or run the other way.

Target: Cytochrome P450 2D6 (Homo sapiens) (UniProt P10635)
Sequence (P10635 whole entry, looked up): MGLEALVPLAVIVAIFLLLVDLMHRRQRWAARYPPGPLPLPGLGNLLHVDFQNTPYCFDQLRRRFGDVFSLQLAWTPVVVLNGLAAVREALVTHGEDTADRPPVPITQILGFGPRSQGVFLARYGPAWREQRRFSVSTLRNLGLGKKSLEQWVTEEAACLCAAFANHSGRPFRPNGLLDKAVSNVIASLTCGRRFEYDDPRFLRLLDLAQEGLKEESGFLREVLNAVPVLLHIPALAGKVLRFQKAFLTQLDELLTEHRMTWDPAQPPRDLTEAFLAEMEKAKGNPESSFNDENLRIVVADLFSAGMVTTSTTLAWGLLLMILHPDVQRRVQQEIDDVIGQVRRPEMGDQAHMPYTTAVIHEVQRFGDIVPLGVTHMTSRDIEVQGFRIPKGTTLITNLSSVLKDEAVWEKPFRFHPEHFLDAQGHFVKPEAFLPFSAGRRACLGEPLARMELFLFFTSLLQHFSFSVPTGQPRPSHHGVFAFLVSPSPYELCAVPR
Assay: Cytochrome panel assay with activity outcomes
Settings: recombinant CYP, pro-luciferin dealkylation, luminescence, p450-cyp2d6; series mostly up to 57.1 µM; activity, negative = inhibition: at the top concentration
% is scaled to controls: 0 for no effect and ±100 for the full control effect.

Structure (SMILES) | activity, negative = inhibition | AC50
Cc1nnc(SCC(=O)N2CC(=O)Nc3ccccc32)n1Cc1ccccc1 | -3.02% | 
CC(C)c1ccc(C(=O)CC2(O)C(=O)N(CN3CCOCC3)c3ccccc32)cc1 (stereo unspecified) | 17.8% | 
CC1=NN(c2ccccc2)C(=O)[C@@H]1N=Nc1ccc(S(N)(=O)=O)cc1 | 8.14% [at 11.4 µM] | 
CN(C)c1ccc(/C=C2\SC(=S)N(Nc3ncc(C(F)(F)F)cc3Cl)C2=O)cc1 | 1.29% | 
CCC(=S)/C=C1\Sc2ccc3ccccc3c2N1CCCS(=O)(=O)O | 17.6% | 
COCCn1c(=O)c(-c2cn(C)c3ccccc23)nc2cnc(OCc3ccccc3)nc21 | -5.75% | 
COc1ccc(N2CCN(C(=N)/C(C(C)=O)=C(\C)O)CC2)cc1 | -2.81% | 
O=C(NNC(=S)Nc1ccccc1)c1ccco1 | 0.149% | 
CC(C)C(=O)Nc1cc2c(cc1C(=O)c1ccccc1)OCCO2 | -1.98% | 
CCSC1=C(C#N)C2(CCCCC2)C(C#N)=C(N)N1 |  | 15800 nM (active)
O=S(=O)(c1ccccc1)N1CCC2(CC1)CN(c1ncccn1)C2 | 5.25% | 
Cc1cc(=O)oc(C)c1C(=O)NCc1ccccc1 | -2.69% | 
Cc1cc(SC(C)C(=O)Nc2c(C)n(C)n(-c3ccccc3)c2=O)nc2ccccc12 (stereo unspecified) | -1.98% | 
O=c1[nH][nH]c(=S)c(=O)[nH]1 | 0.16% [at 11.4 µM] | 
O=C(NCCc1ccccc1)C(=O)NN=C1CCCC1 | -4.67% | 
COc1ccc(/C=N/NC(=O)c2ccn[nH]2)cc1COc1ccc(F)cc1 | -5.88% | 
CCNc1ncc2nc(CCc3ccccc3)c(=O)n(-c3ccccc3)c2n1 |  | 100 nM (active)
CCCCN(C)CCCNC(=O)c1ccc(N2CCCC2=O)cc1 | 6.53% | 
O=C(CSc1nnc(CNc2ccc(F)cc2)o1)OC1CCCCC1 | -30.4% | 
O=C(Nc1ccccc1)N(Cc1ccccc1)CC(O)C(F)(F)F (stereo unspecified) | -12.8% | 
CCc1cc(C(=O)OC)c(NC(=O)CCCC(=O)O)s1 | -21.8% | 

Structure (SMILES) | activity, negative = inhibition | AC50
O=C(CCOc1ccccc1)Nc1ccccc1 | 21.3% | 
COCCNc1nc(-c2ccccc2Cl)nc2ccccc12 | 0.886% | 
CCOC(=O)C1=C(c2ccccc2)N=c2s/c(=C\c3cccc(O)c3)c(=O)n2C1c1cccs1 (stereo unspecified) |  | 3160 nM (active)
O[C@@H](c1cc(-c2ccc(Cl)cc2)nc2ccccc12)[C@@H]1CCCCN1 |  | 631 nM (active)
COc1ccc2nc(C)cc(SCC(=O)Nc3c(C)cc(C)cc3C)c2c1 | 4.42% | 
CCCC[C@@H]1C[C@H]1C(NC(=O)c1cccnc1)c1ccc(-c2ccccc2)cc1 (stereo partly specified) | -5.63% | 
CC(C)(C)CC(=O)NC(=S)N1CCCCCC1 | 6.83% | 
C=CCn1c(Cc2ccc(OC)cc2)nnc1SCC(=O)c1cccc([N+](=O)[O-])c1 | -4.53% | 
Cn1c(/C(C#N)=C(\O)c2ccc(S(=O)(=O)N3CCCCC3)cc2)nc2ccccc21 | 17.4% | 
CC1CCCN(CC(O)COCC2COc3ccccc3O2)C1 (stereo unspecified) |  | 2510 nM (active)
CCOC(=O)N1CCN(C(=O)CNCc2cccs2)CC1 |  | 3980 nM (active)
S=c1[nH]nc(CSCc2ccccc2Cl)n1-c1ccccc1 | -16.7% | 
COc1ccc(C(=O)n2c(SC)nc3cc4c(cc32)OCCO4)cc1 | -8.26% | 
O=C(OCn1ncc(Cl)c(Cl)c1=O)c1cccc(C(F)(F)F)c1 | -11.7% | 
O=C(COC(=O)c1cnccn1)NCc1ccccc1 | -13.3% | 
CN(C)C(=N)N=C(N)N | -6.01% [at 25.6 µM] | 
OC[C@@H]1O[C@@H](n2cnc3c(NC4CCCCC4)ncnc32)[C@@H](O)[C@H]1O | -1.5% | 
CC1=CC(=C2C(=O)c3ccccc3C2=O)C=C(C)O1 | -1.34% | 
CCN(C(=S)Nc1ccccc1F)C1CCCCC1 | -3.58% | 
O=C1C=C(NCCc2cc(Br)c(O)c(Br)c2)C(=O)c2ncccc21 |  | 1580 nM (active)
CN(Cc1ccccc1)Cn1ccnc1 |  | 794 nM (active)

Structure (SMILES) | activity, negative = inhibition | AC50
COC(=O)N1CCC2(CC1)CN(c1ccccc1)C2 | -4.45% | 
Cc1ccc(Nc2nc(Cl)nc(N(C)C#N)n2)cc1 | 1.15% | 
CCCCNC(=O)Cc1coc2ccc3ccccc3c12 |  | 10000 nM (active)
CCc1sc(N(C(=O)Cc2ccccc2)c2cccc(F)c2)nc1-c1ccc(C)cc1 | 3.54% | 
CC(=O)OC[C@H]1O[C@@H](O/N=C(\C)CCN2CCc3nc(-c4ccccc4)c(-c4ccccc4)cc3C2)[C@H](OC(C)=O)[C@@H](OC(C)=O)[C@H]1OC(C)=O |  | 3160 nM (active)
Cc1ccccc1-c1cc(NCCN2CCOCC2)ncn1 | -12% | 
COc1ccc(Oc2ncc3nc(CCc4ccccc4)c(=O)n(C4CC4)c3n2)cc1 | -13.8% | 
COC(=O)C[C@@H]1O[C@H]1[C@H](C)[C@@H](OC)C(C)C | 5.88% [at 11.4 µM] | 
O=C(CSc1nc2ccccc2c(=O)n1Cc1ccccc1)NCc1ccco1 | 12.5% | 
O=C(CN(C(=O)CSc1nc2ccccc2o1)c1cccc(F)c1)NC1CCCCC1 |  | 12600 nM (active)
CCN1C(=O)C(O)(C2COC(C)(C)CC2=O)c2ccccc21 (stereo unspecified) | -0.608% | 
C=CCNc1sc(C(=O)c2ccc(C)cc2)c(N)c1C#N | 6.69% | 
N#CCCn1cc(/C=N/O)c(-c2ccc(Cl)cc2)n1 | -23.4% | 
CCCN(CCC)CCNC(=O)C1CCCN(S(=O)(=O)c2ccc3c(c2)oc(=O)n3C)C1 (stereo unspecified) | -10.6% | 
COc1cc(C(=O)Nc2ccc(-c3nnc(-c4ccco4)o3)cc2)cc(OC)c1OC | 12.8% | 
Cc1cccc(N2CCN(CC(=O)Nc3ccc(-n4cnnn4)cc3)CC2)c1C | 11.1% | 
O=C(NN=C1C2CC3CC(C2)CC1C3)c1ccncc1 | 10% | 
CC(=O)ON(C(C)=O)S(=O)(=O)c1ccc(Cl)cc1 | 12.6% | 
Clc1ccc2oc(-c3cccnc3)nc2c1 | 6.45% | 
